Experimental data reported in PubChem BioAssay (NCI).
The panel holds about 79,000 compounds, 15% with a hit somewhere; the sample as a whole holds those more often. Values without a mark were called inactive. Calls of active or inactive are those of the source. Rule as the data show it: active = growth inhibition above about 70%; inactive = the rest.

Assay: NCI Yeast Anticancer Drug Screen. Data for the rad18 strain (AID 177)
Settings: S. cerevisiae rad18 mutant growth inhibition, stronger effect = higher value
Description: Growth inhibition of yeast strains with defined genetic alterations is measured as a screen for potential anti-cancer activity. Selected strains with alterations in DNA damage repair or cell cycle control were exposed to compounds and growth inhibition was measured relative to vehicle treated controls. The strain used in this assay is rad18

Row | SMILES | growth inhibition (at 1.2 µM) | growth inhibition (at 3.7 µM) | growth inhibition (at 11.0 µM) | growth inhibition (at 33.0 µM) | growth inhibition (at 100.0 µM)
1 | COc1ccc(/C(C)=N/OC(=O)c2c(-c3ccccc3Cl)noc2C)cc1CN1CCOCC1 | -16% | -14% | -2% | 21% | 74% (active)
2 | CCCCCCCCCCCCCCC(C(=O)[O-])[n+]1ccccc1 (stereo not given) | 3% | 8% | 24% | 81% (active) | 97% (active)
3 | O=C(O)CNc1ccc(Cl)c(Cl)c1 | -2% | -4% | 2% | 76% (active) | 98% (active)
4 | CC(C)(C)c1nc2c(o1)C(=O)c1ccccc1C2=O | -25% | -14% | 4% | 77% (active) | 95% (active)
5 | Nc1ccc2c(c1)C(=O)c1cccc(N)c1C2=O | 5% | 39% | 91% (active) | 97% (active) | 93% (active)
6 | COC(=O)C1=C(C)NC(C)=C(C(=O)OCCCN2CCC(c3ccccc3)(c3ccccc3)CC2)C1c1cccc([N+](=O)[O-])c1 (stereo not given) | -7% | 9% | 94% (active) | 97% (active) | 88% (active)
7 | Cc1ccc(S(=O)(=O)NNC(=S)Nc2cccc3ccccc23)cc1 | -1% | -1% | 2% | -4% | 12%
8 | OCC(Cn1cncn1)(c1ccc(F)cc1F)n1cncn1 (stereo not given) | 41% | 60% | 67% | 65% | 65%
